The whole screen tested about 1,300 compounds, of which about 380 (29%) were called active. Inconclusive results (about 37%) are left out. This is one part of the list. A number with no mark means an inactive call. The call rests on the fitted dose curve; in most records, active means well fitted inhibition curve with a large enough effect; inconclusive means small, poorly fitted or top-dose-only effect; inactive means flat fitted curve, though single readings scatter.
target: Thyrotropin receptor (Homo sapiens) (UniProt P16473); assay: qHTS for antagonists of the Thyroid Stimulation Hormone Receptor: Hit Validation in Primary Screen; conditions: TSHR-expressing cells, cAMP antagonist mode; series mostly up to 58 µM; activity change, negative = inhibition: at the top concentration; further: nearly all actives have a fitted effect of over 80% in size;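 on activity change, negative = inhibition: cells stimulated with TSH at EC80 of 4 nM during compound exposure; cAMP by competitive HTRF where cellular cAMP lowers the 665 nm FRET signal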
Procedure, shortened: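 Competitive HTRF detected cAMP in lysates of TSHR cells, read 30 minutes after antibody and d2 addition at room temperature. Before lysis, cells had 2 hours at 37 deg C with compound plus EC80 TSH, 4nM final.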
On the % scale 0 is the no-effect control and ±100 the full control effect; potency means the concentration at half of the fitted maximal effect.

Thyrotropin receptor (Homo sapiens), sequence (P16473 whole entry, looked up): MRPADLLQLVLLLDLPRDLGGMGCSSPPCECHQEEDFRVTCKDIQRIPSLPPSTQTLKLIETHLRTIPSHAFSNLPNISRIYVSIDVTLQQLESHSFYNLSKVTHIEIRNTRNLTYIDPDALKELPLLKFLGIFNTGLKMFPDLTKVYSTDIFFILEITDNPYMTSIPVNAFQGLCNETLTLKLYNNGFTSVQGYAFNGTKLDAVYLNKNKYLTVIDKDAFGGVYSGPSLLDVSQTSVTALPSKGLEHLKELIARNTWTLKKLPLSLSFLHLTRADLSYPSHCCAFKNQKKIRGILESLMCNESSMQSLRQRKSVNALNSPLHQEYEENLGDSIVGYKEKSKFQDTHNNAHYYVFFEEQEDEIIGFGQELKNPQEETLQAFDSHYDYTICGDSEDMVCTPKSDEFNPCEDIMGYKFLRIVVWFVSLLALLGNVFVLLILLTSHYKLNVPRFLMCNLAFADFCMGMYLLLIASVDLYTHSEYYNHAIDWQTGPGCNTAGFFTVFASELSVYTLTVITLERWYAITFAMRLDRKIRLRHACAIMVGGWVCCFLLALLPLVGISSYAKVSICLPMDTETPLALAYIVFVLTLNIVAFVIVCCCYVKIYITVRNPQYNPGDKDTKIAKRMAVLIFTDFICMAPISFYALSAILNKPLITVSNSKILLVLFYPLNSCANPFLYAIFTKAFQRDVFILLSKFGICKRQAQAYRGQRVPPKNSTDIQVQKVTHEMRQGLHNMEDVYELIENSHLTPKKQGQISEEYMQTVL

Row | Compound | Potency | activity change, negative = inhibition
1 | N#CC1=C(N)NC(SCc2ccc(Br)cc2)=C(C#N)C12CCCCC2 | 23.9 µM (active) | 
2 | O=S(=O)(Nc1ccc(O)c(Sc2nc3ccccc3s2)c1)c1cccc2ccccc12 | 37.9 µM (active) | 
3 | Cc1nc(SCC(=O)N2CCN(c3ccccc3)CC2)n[nH]1 |  | -6.86%
4 | Cc1nn(Cc2ccc(Cl)cc2)c(C)c1NC(=O)c1noc2c1CCc1ccccc1-2 | 16.9 µM (active) | 
5 | COc1ccc(CCNC(=O)c2cccc3c2C(=O)N(C2CCCCC2)C3)cc1OC |  | -8.96%
6 | COc1ccc(-c2c(C(F)(F)F)[nH]n3c(=O)cc(-c4ccccc4)nc23)cc1 | 19 µM (active) | 
7 | O=C(Nc1ccc2oc(-c3ccccc3F)nc2c1)c1ccc2c(c1)OCCO2 | 30.1 µM (active) | 
8 | O=C(O)c1ccc(CNC(=O)c2ccc3c(c2)C(=O)N(Cc2cccnc2)C3=O)cc1 |  | -5.76%
9 | Cc1ccc(C(=O)N2c3ccccc3N(Cc3ccccc3)C(=O)C2(C)C)cc1 | 16.9 µM (active) | 
10 | CC(=O)c1ccc(N(C(=O)CNC(=O)c2ccco2)C(C(=O)NC2CCCC2)c2ccncc2)cc1 (stereo not drawn) |  | -7.52%
11 | COCC(=O)N1CCC(n2nccc2NC(=O)c2ccccc2OC)CC1 |  | -3.8%
12 | COc1ccc(CCNC(=O)c2ccc(Cl)c(S(=O)(=O)N3CCCCCC3)c2)cc1 | 16.9 µM (active) | 
13 | CCOc1ccccc1N1CCN(C(=O)CCCN2C(=O)c3cccc4cccc(c34)C2=O)CC1 | 30.1 µM (active) | 
14 | COc1ccc(CC(=O)Oc2cc(C)ccc2C)cc1 |  | -12.9%
15 | COc1cc(NS(=O)(=O)c2ccc(C)cc2C)cc(OC)c1OC | 37.9 µM (active) | 
16 | CCCCNC(=O)CC1C(=O)N(Cc2ccccc2)C(C)c2nc3ccccc3n21 (stereo not drawn) |  | 1.18%
17 | COC(CNC(=O)c1cn(C)c2ccc(S(=O)(=O)N3CCOCC3)cc2c1=O)OC |  | -4.75%
18 | COCCNc1cnn(-c2ccccc2)c(=O)c1Cl |  | -16.4%
19 | Cc1ccc(CN2C(=O)c3ccccc3Sc3ccc(C(=O)NCCCN4CCOCC4)cc32)cc1 |  | -7.23%
20 | CS(=O)(=O)c1ncc(Cl)c(C(=O)Nc2ccc3ccccc3c2)n1 | 30.1 µM (active) | 
21 | NC(=O)CSc1oc(-c2ccco2)nc1S(=O)(=O)c1ccccc1 |  | -12.3%
22 | O=C(NC1CCOc2ccccc21)c1ccccn1 (stereo not drawn) |  | -1.38%
23 | O=C(CNC(=O)c1ccco1)OCC(=O)c1ccccc1 |  | -4.52%
24 | O=C(COC(=O)C12CC3CC(CC(Br)(C3)C1)C2)Nc1cccc(S(=O)(=O)N2CCOCC2)c1 | 23.9 µM (active) | 

Row | Compound | Potency | activity change, negative = inhibition
25 | COc1ccc(-n2nc(C(=O)NCC(=O)NCCCN3CCN(C)CC3)c3ccccc3c2=O)cc1 |  | -2.19%
26 | Cc1cc(Cl)c(S(=O)(=O)N2CCSCC2)cc1OCC(=O)NC1CCCCC1 | 23.9 µM (active) | 
27 | CNc1c(NC(=O)c2ccc3c(c2)OCO3)c(=O)oc2ccccc12 |  | -2.71%
28 | CCN(CC)c1ccc(NC2=C(Cl)C(=O)c3ccccc3C2=O)cc1 | 23.9 µM (active) | 
29 | Cc1cc(=O)oc2ccc(OCc3ccccc3)cc12 |  | -1.67%
30 | Brc1ccc(CNc2ccc3ncccc3c2)cc1 | 23.9 µM (active) | 
31 | CC(CNC(=O)c1cc(COc2ccc3ncccc3c2)on1)c1ccccc1 (stereo not drawn) | 23.9 µM (active) | 
32 | O=C(O)c1ccc(S(=O)(=O)/N=C2\C=C(Nc3ccccc3F)C(=O)c3ccccc32)cc1 | 37.9 µM (active) | 
33 | COc1ccc(C(CC(=O)N2CCOCC2)c2c(OC)cc(OC)c3c(-c4ccccc4)cc(=O)oc23)cc1 (stereo not drawn) |  | -7.58%
34 | CS(=O)c1ccc(-n2c(=O)n(Cc3ccccc3)c(=O)c3[nH]cnc32)cc1 (stereo not drawn) |  | -2.3%
35 | CN(C)/C=C(/C(=O)c1ccc(Cl)cc1)S(=O)(=O)c1ccc(Cl)cc1 |  | -4.03%
36 | CCCCCc1c2c(cc(O)c1C(=O)O)OC(=O)c1c(cc(OC)cc1C(=O)CCCC)O2 | 33.8 µM (active) | 
37 | Cc1[nH]n(C)c(=O)c1C(=O)c1c(-c2c(Cl)cccc2Cl)noc1C |  | -5.39%
38 | CC1=C(C(=O)OC(C)(C)C)C(c2ccc3ccccc3c2)NC(=O)N1C (stereo not drawn) |  | -4.32%
39 | COc1ccc(C(=O)c2ccccc2)c2c(O)ccc(C(=O)c3ccccc3)c12 | 12 µM (active) | 
40 | O=C(COCc1cc(-c2cccs2)on1)NC1CCCCC1 |  | -10.5%
41 | COc1cccc(O)c1CN1CCC(C(=O)Nc2ccc(Oc3cccnc3)cc2)CC1 |  | -8.53%
42 | O=C(Nn1cnnc1)C(c1ccccc1)c1ccccc1 |  | -7.72%
43 | COc1cc(NS(=O)(=O)c2ccc(NC(=O)c3ccc(F)cc3)cc2)ncn1 |  | -8.18%
44 | O=C1S/C(=C\c2ccc(O)c([N+](=O)[O-])c2)C(=O)N1c1ccccc1Cl | 9.53 µM (active) | 
45 | CN(C(=O)CN1C(=O)/C(=C/c2ccccc2Cl)SC1=S)C1CCS(=O)(=O)C1 (stereo not drawn) |  | -8.35%
46 | COC(=O)c1ccc(C2C(Oc3ccccc3C)C(=O)N2CCc2ccc(OC)c(OC)c2)cc1 (stereo not drawn) |  | -6.94%
47 | O=C(NCc1ccc(F)cc1)c1ccncc1 |  | -3.08%
48 | CCOC(=O)COc1ccc(Br)cc1/C=C/c1[nH]c(=O)[nH]c(=O)c1[N+](=O)[O-] | 23.9 µM (active) | 
